Consider 19 molecules from PubChem BioAssay.

In experiment [1] the target is Voltage-gated inwardly rectifying potassium channel KCNH2 (Homo sapiens) (UniProt Q12809). Put plainly: hERG channel inhibition, counter-screen for Kir2.1 inhibitor project, cell-based, thallium flux (AID 2236; call rule not given here;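 further: host cells are CHO cells stably expressing hERG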). As to conditions: hERG-expressing cells, at 10 µM, stronger effect = higher value. Background: hERG is a cardiac potassium channel; its block is linked to QT prolongation.

The target of experiment [2] is Potassium channel subfamily K member 9 (Homo sapiens) (UniProt Q9NPC2). Put plainly: KCNK9 channel inhibition, selectivity assay for Kir2.1 inhibitor project, cell-based (AID 2329; call rule not given here). As to conditions: KCNK9-expressing cells, ion flux inhibition; at 10 µM; stronger effect = higher value.
In experiment [3] the target is Short transient receptor potential channel 4 (Mus musculus) (UniProt Q9QUQ5). Put plainly: mouse TRPC4 membrane potential modulation by TRPC6 hits, confirmation, selectivity assay for TRPC6 inhibitor project, cell-based, second specificity screen, HEK293 TRPC4/mu-opioid (AID 2776;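 active means compounds whose fluorescence signal differed from control wells by over 3 SD, either direction, in both duplicate plates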). As to conditions: HEK293 TRPC4/MOR, membrane potential dye fluorescence; at 10 µM; stronger effect = higher value; channel activated by saturating DAMGO dose.

Experiment [4] concerns transient receptor potential cation channel C4 (TRPC4), mouse. Kind of experiment: mouse TRPC4 modulation by TRPC6 hits, confirmation, selectivity assay for TRPC6 inhibitor project, cell-based, HEK293 TRPC4/mu-opioid, membrane potential dye (AID 2777;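 active means rise or fall in signal beyond 3 SD of buffer-only wells in both replicate plates, either sign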;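 further: integrated kinetic ratio of fluorescence range over baseline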). As to conditions: membrane potential fluorescence, at 10 µM.
Experiment [5] in a line: nonspecific membrane potential effects, parental HEK293, confirmation, counter-screen for TRPC6 inhibitor project, cell-based, second counter screen (AID 2779;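 active means membrane potential signal moving either way by over 3 SD of the maximum-effect control, in both duplicate plates, meaning non-specific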). The conditions noted are these: parental HEK293 membrane potential dye fluorescence; at 10 µM; maximal acetylcholine challenge after compound addition. On the technique in general: Counterscreens check selectivity or assay interference.

A short description of experiment [6]: membrane potential modulation in parental HEK293, confirmation, counter-screen for TRPC6 inhibitor project, cell-based (AID 2780;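 active means membrane potential signal shifting up or down by more than 3 SD of buffer-only wells, on both duplicate plates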;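 on membrane potential signal change: plate controls were buffer EC0 wells for no effect and acetylcholine ECmax wells for full effect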). As to conditions: parental HEK293 membrane potential dye fluorescence; at 10 µM.
The target of experiment [7] is Inward rectifier potassium channel 2 (Mus musculus) (UniProt P35561). Kind of experiment: mouse Kir2.1 channel blockers, Kir2.1 inhibitor project, cell-based, secondary, automated electrophysiology (AID 463252; call rule not given here). As to conditions: Kir2.1 cells, automated patch-clamp current inhibition; at 25 µM; stronger effect = higher value. Background: The patch-clamp technique gives a direct electrical read-out from membranes.

Experiment [8] addresses Short transient receptor potential channel 6 (Mus musculus) (UniProt Q61143). Put plainly: mouse TRPC6 channel inhibitors, confirmation, HEK293 cells, membrane potential dye, duplicate (AID 488960;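 active means fluorescence ratio falls more than 5 SD below the full-stimulation control mean, in both duplicate runs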;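 on inhibition: integrated fluorescence ratio of peak minus minimum over baseline after agonist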). As to conditions: ACh-evoked depolarization, at 10 µM; stronger effect = higher value.
Experiment [9] shares this target. Kind of experiment: mouse TRPC6 channel activators, confirmation, HEK293 cells, membrane potential dye, duplicate (AID 488961;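 active means ratio signal rise beyond 5 SD above unstimulated control wells' mean, seen in both duplicate runs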). As to conditions: HEK293-TRPC6 membrane potential dye fluorescence, FDSS; at 10 µM.
A short description of experiment [10]: nonspecific thallium flux increase in parental CHO-K1, confirmation, counter-screen for KCNQ2 potentiator project, cell-based, FluxOR thallium flux, duplicate (AID 2282;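 active means signal rise of at least 3 SD above the untreated control mean, in both duplicate wells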;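 further: counter screen of KCNQ2 potentiator hits so any rise reflects channel-independent effects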). The conditions noted are these: parental CHO-K1 cells, FluxOR thallium flux fluorescence; at 10 µM; stronger effect = higher value; zero = vehicle mean+3SD, 100% = vehicle-minus-blank window.
Experiment [11] has as its target Potassium voltage-gated channel subfamily KQT member 1 (Homo sapiens) (UniProt P51787). Kind of experiment: human KCNQ1 channel potentiation off-target, confirmation, selectivity assay for KCNQ2 potentiator project, cell-based, CHO, FluxOR thallium flux (AID 2283;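 active means fluorescence ratio rise of at least 3 SD of vehicle wells above their mean, in both replicate wells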;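 further: 0% = vehicle mean plus 3 SD and 100% = vehicle minus unstimulated blank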). The conditions noted are these: CHO KCNQ1 stable, FluxOR thallium flux fluorescence; at 10 µM; stronger effect = higher value; beyond 3SD, as % of vehicle-control signal.

In experiment [12] the target is Potassium voltage-gated channel subfamily KQT member 2 (Rattus norvegicus) (UniProt O88943). Put plainly: rat KCNQ2 channel potentiators, confirmation, cell-based, CHO, FluxOR thallium flux, duplicate (AID 2287;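 active means fluorescence ratio rising 3 SD or more over the vehicle control mean in both replicates, plus primary screen hit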;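 further: peak minus minimum thallium fluorescence divided by baseline after K/Tl stimulus; 0% = vehicle mean plus 3 SD and 100% = vehicle minus unstimulated blank difference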). The conditions noted are these: CHO-KCNQ2 cells, FluxOR thallium flux fluorescence; at 10 µM; stronger effect = higher value.
For experiment [13], the target named is Inward rectifier potassium channel 2 (Mus musculus) (UniProt P35561). Put plainly: PubChem AID 2345.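 Further: 0% = vehicle mean plus 3 SD and 100% = vehicle minus no-stimulus blank window.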 The conditions noted are these: HEK293 Kir2.1, FluxOR thallium flux fluorescence; at 10 µM; stronger effect = higher value.
Experiment [14] concerns the target Potassium voltage-gated channel subfamily KQT member 2 (Rattus norvegicus) (UniProt O88943). Put plainly: potentiators of retigabine-insensitive KCNQ2 W236L, mechanism study for KCNQ2 potentiator project, cell-based, rat KCNQ2 W236L, CHO, automated patch clamp (AID 2558;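 active means current increase at least 3 SD of the untreated controls above them in both duplicate recordings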). As to conditions: automated patch clamp current, at 25 µM.
Experiment [15] addresses Potassium voltage-gated channel subfamily KQT member 1 (Homo sapiens) (UniProt P51787). Kind of experiment: KCNQ1 channel current potentiators, confirmation, orthogonal assay for KCNQ1 potentiator project, IonWorks patch clamp, KCNQ1-CHO cells (AID 493184). As to conditions: automated patch clamp current, at 10 µM.
The nature of experiment [16]: parental HEK293 membrane potential modulation, confirmation, counter-screen for TRPC6 modulator project, cell-based (AID 488924;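 active means membrane potential signal moves up or down beyond 5 SD from buffer-only wells, on both duplicate plates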). As to conditions: parental HEK293, membrane potential dye fluorescence; at 10 µM.
Experiment [17] is described as follows: modulation of acetylcholine-evoked membrane potential, parental HEK293, confirmation, counter-screen for TRPC6 modulator project, cell-based, second counter-screen, membrane potential dye (AID 488926;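 active means membrane potential signal drops by more than 5 SD from the mean control signal, in both duplicate plates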;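 on inhibition: plate controls were acetylcholine ECmax control wells for no effect and buffer only wells for full effect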). The conditions noted are these: parental HEK293, membrane potential dye fluorescence, at 10 µM, after compound, maximal acetylcholine stimulation; stronger effect = higher value.

Experiment [18] deals with Transient receptor potential cation channel subfamily C member 4 (mouse). Kind of experiment: TRPC4 modulation by TRPC6 hit compounds, confirmation, selectivity assay for TRPC6 modulator project, cell-based, HEK293 TRPC4/mu-opioid, membrane potential dye, mouse (AID 488927;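 active means membrane potential signal moved up or down beyond 5 SD of buffer control wells, in both duplicate plates, actives on both sides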;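 on percent change from control (negative = decrease, positive = increase): plate controls were assay buffer wells for no effect and DAMGO maximal-effect wells for full effect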). The conditions noted are these: membrane potential fluorescence, at 10 µM.
Experiment [19] relates to TRPC4 (transient receptor potential cation channel C4), mouse. Put plainly: TRPC4 inhibition by TRPC6 hit compounds, confirmation, selectivity assay for TRPC6 modulator project, cell-based, second screen, HEK293 TRPC4/mu-opioid, membrane potential dye (AID 488928;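 active means drop in membrane potential signal beyond 5 SD of the control wells in both duplicate plates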;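 further: TRPC4 counter screen for TRPC6 hits run under conditions tuned for TRPC6 not TRPC4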). As to conditions: membrane potential dye fluorescence, at 10 µM, stimulated with maximal-effect DAMGO; stronger effect = higher value.

Experiment [20] concerns the target Potassium voltage-gated channel subfamily E member 1 (Homo sapiens) + Potassium voltage-gated channel subfamily KQT member 1 (Homo sapiens) (UniProt P15382+P51787). Put plainly: KCNQ1/KCNE1 complex potentiators, confirmation, selectivity assay for KCNQ1 potentiator project, thallium flux, CHO-K1 KCNQ1/E1 cells (AID 493186;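 active means mean duplicate activation above the buffer control mean plus 5 SD of those controls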). As to conditions: FluxOR thallium flux, at 10 µM.

Each structure is given as a SMILES string. Unmarked numbers belong to inactive results. This is one part of the list. Active and inactive are the calls of the source.

Chain of Potassium voltage-gated channel subfamily KQT member 1 (Homo sapiens) (P51787 whole entry, looked up): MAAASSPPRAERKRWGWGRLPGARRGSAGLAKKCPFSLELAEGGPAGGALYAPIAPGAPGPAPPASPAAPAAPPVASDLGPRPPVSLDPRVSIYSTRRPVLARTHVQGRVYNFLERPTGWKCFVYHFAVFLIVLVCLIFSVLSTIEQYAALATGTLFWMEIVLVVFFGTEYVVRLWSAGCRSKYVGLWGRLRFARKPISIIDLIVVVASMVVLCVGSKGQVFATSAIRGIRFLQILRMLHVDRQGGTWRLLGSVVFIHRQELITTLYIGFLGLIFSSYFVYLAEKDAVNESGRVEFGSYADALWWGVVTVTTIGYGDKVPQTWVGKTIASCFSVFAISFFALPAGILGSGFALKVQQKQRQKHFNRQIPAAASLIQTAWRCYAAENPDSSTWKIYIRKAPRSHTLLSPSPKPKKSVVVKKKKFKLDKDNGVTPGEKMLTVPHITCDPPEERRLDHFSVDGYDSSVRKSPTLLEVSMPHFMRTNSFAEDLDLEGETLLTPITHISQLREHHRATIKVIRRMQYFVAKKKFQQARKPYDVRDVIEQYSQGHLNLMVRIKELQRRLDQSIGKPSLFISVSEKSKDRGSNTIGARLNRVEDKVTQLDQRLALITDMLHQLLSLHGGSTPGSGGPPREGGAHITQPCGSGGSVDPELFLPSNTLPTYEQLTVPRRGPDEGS
Chain of Short transient receptor potential channel 4 (Mus musculus) (Q9QUQ5 whole entry, looked up): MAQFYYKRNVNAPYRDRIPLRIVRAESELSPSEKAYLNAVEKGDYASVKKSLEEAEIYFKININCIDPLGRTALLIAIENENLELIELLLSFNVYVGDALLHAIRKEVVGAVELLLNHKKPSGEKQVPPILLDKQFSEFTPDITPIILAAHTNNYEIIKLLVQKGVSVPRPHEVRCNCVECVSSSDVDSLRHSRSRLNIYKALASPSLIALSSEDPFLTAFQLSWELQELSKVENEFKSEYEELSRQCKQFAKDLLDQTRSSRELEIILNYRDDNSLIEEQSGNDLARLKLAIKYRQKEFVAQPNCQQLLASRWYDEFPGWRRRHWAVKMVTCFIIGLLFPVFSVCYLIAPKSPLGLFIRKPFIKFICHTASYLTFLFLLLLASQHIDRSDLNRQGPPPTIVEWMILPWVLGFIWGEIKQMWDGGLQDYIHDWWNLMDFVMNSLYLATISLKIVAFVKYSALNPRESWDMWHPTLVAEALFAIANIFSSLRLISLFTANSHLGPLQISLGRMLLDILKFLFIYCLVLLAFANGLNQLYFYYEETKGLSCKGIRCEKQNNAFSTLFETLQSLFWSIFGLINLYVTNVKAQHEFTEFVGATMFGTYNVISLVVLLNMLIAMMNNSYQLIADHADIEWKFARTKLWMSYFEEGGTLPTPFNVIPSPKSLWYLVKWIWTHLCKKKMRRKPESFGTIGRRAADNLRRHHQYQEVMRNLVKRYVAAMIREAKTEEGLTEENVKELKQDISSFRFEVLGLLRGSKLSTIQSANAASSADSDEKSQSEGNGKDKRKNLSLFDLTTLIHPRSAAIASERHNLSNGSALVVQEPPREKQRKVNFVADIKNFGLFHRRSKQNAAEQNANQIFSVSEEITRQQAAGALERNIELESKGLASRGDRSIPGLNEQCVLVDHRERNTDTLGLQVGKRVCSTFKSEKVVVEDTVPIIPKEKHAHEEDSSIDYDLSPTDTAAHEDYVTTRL
Chain of Short transient receptor potential channel 6 (Mus musculus) (Q61143 whole entry, looked up): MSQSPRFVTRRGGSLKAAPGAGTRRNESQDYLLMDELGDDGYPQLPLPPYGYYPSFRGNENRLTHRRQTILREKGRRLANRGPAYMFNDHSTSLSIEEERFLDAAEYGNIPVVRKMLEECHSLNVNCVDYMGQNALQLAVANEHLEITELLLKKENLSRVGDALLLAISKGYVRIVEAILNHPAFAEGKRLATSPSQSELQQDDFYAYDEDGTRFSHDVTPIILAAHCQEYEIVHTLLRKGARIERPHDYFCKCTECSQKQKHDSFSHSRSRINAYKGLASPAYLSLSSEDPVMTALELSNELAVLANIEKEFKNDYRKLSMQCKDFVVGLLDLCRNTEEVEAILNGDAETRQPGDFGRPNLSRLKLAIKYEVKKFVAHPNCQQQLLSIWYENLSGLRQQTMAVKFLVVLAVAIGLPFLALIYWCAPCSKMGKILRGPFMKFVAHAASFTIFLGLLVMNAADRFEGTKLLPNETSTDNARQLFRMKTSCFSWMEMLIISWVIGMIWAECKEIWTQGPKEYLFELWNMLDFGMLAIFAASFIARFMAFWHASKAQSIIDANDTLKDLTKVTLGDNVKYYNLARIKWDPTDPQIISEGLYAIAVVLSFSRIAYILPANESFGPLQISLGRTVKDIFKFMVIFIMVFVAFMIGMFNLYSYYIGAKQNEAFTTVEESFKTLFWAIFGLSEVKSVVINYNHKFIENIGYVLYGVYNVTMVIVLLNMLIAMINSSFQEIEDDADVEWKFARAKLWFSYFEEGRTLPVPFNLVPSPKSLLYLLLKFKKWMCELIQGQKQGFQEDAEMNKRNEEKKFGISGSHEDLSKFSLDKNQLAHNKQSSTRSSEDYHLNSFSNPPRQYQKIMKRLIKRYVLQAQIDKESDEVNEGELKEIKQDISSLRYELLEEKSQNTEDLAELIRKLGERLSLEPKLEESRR
Chain of Potassium voltage-gated channel subfamily E member 1 (Homo sapiens) + Potassium voltage-gated channel subfamily KQT member 1 (Homo sapiens) (P51787 whole entry, looked up): as the sequence (P51787 whole entry, looked up) above
Chain of Inward rectifier potassium channel 2 (Mus musculus) (P35561 whole entry, looked up): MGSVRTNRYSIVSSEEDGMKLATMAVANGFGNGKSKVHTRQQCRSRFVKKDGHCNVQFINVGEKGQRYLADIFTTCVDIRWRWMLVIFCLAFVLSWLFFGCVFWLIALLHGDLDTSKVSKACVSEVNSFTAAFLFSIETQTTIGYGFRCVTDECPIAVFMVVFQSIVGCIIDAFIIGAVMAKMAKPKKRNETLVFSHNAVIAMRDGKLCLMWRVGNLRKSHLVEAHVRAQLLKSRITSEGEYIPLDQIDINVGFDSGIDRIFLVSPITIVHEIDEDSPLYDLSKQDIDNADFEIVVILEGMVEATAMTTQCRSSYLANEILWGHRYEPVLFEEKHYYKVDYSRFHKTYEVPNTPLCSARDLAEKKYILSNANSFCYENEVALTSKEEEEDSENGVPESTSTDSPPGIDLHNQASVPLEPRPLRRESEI
Chain of Voltage-gated inwardly rectifying potassium channel KCNH2 (Homo sapiens) (Q12809 whole entry, looked up): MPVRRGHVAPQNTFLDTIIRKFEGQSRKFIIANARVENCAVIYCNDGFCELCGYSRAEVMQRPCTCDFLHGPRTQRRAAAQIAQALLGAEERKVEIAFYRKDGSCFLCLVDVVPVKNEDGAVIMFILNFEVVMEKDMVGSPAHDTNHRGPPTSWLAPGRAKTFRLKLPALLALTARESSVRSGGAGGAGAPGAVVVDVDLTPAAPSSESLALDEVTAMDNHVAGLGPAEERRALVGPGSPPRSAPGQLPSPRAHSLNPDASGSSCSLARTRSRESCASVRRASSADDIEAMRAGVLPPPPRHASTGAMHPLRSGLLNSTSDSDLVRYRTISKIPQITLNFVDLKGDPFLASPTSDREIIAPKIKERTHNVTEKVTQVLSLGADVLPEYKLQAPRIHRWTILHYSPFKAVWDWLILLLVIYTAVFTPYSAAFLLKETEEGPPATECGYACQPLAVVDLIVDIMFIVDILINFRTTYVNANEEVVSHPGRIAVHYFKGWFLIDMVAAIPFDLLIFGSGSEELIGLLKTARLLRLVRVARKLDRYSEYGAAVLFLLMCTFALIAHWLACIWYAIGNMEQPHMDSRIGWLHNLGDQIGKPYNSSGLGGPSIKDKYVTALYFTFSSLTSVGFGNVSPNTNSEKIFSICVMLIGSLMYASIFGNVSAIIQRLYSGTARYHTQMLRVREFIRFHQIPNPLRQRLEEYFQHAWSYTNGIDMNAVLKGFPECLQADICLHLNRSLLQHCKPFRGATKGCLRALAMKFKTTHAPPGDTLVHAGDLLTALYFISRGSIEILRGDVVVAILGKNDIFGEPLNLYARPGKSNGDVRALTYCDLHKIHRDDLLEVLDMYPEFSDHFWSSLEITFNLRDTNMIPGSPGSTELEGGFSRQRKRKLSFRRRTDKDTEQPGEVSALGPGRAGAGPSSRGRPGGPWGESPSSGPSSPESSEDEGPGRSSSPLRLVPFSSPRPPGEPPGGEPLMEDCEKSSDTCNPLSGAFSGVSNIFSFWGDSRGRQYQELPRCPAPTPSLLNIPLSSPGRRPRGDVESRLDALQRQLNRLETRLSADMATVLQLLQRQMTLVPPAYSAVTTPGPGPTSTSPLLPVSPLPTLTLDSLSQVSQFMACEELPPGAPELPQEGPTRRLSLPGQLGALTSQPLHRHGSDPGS

As a reminder, the inhibition is the change of the read-out against control, counted positive when it falls. Regarding `CCOc1cccc(=NC2CCCCC2)c2c(C)[nH]c(C)c12`, the inhibition in experiment [1] was 74% (active); in experiment [2], 48% (active); in experiment [3] it was 56% (active); in [7], 13.9% (active). The activity change, negative = inhibition in experiment [4] was -8.98% (active). The signal change vs control in experiment [5] was -3.5% (active). Also, in experiment [6], the membrane potential signal change was -146% (active). Also, the call in experiment [8] and in experiment [9] was inactive.

On to `COc1cc(-n2c(=S)[nH]c3ccc(C)cc3c2=O)c(Cl)cc1Cl`, for which, in [10], the activity increase over 3SD of controls was 2.8% (active). Besides, the activation over 3SD threshold in [11] was -13.6%. The potentiation, less the hit threshold in [12] was 1.9% (active). In addition, in experiment [13], the activity over 3SD threshold was -22.9%. For the same molecule, the outcome in experiment [14] and in experiment [15] was inactive.

As for `O=C1NC(=O)N(Cc2ccc(F)cc2)C(=O)/C1=C/c1cccs1`, the outcome in experiment [15] was inactive.

Regarding `CCCCCCCCCCCCn1ccc(=N)cc1`, the inhibition is 66% (active) in experiment [3] and 56.1% (active) in experiment [8]. In experiment [4], the activity change, negative = inhibition was -9.73% (active). In addition, the outcome in experiment [5] and in experiment [9] was inactive. Besides, the membrane potential signal change in experiment [6] was -166% (active).

Turning to `CN1CCC(c2c[nH]c3ccccc23)C1` (centres undefined), in [15], the result was inactive.

As for `CN1CCN(c2cc(N3CCCC3)c([N+](=O)[O-])cc2F)CC1`, the outcome in experiment [15] was inactive.

As for `CC1=CC(=Cc2sc3ccccc3[n+]2C)C=C(C)O1`, the result in experiment [16], in [18], in experiment [19] and in experiment [9] was inactive. In addition, the inhibition in experiment [17] was 131% (active); in [8] it was 73% (active).

`Cc1ccc(C[n+]2c(-c3ccc(C)cc3)cc(-c3ccc(C)cc3)cc2-c2ccc(C)cc2)cc1`: in [15], the result was inactive.

For `CC(=NCc1ccc(F)cc1)c1c(O)n(C)c(=O)n(C)c1=O`, the outcome in [15] was inactive.

On to `CC1(C)Cc2c(C#N)c(N3CCNCC3)nc(-c3ccco3)c2CS1`, for which the result in [16], in experiment [17] and in experiment [9] was inactive. Further, in experiment [18], the percent change from control (negative = decrease, positive = increase) is -14.5% (active). For the same molecule, the inhibition in experiment [19] was 76.5% (active); in experiment [8], 62.5% (active).

As to `C=C(C)[C@@]12OC3(c4ccccc4)O[C@@H]1C1[C@@H]4O[C@]4(CO)[C@@H](O)[C@]4(O)C(=O)C(C)=C[C@H]4[C@@]1(O3)[C@H](C)[C@H]2OC(=O)/C=C/C=C/c1ccccc1` (some centres undefined), the outcome in [15] was inactive.

Regarding `CN1CCN(c2cc(N3CCNCC3)ccc2[N+](=O)[O-])CC1`, in experiment [16], the membrane potential signal change was -426% (active). Also, the values for the inhibition in experiment [17], in experiment [19] and in experiment [8] were 102% (active), 66.5% (active) and 72.5% (active), respectively. Further, the percent change from control (negative = decrease, positive = increase) in [18] was -68% (active). In [9], the outcome was inactive.

Consider `O=C(CCCN1CCC2(CC1)C(=O)NCN2c1ccccc1)c1ccc(F)cc1`, for which the outcome in experiment [15] was inactive.

For the molecule `COc1cccc(-c2nc3ccc(N4CCN(C)CC4)cc3[nH]2)c1`, in experiment [3], the inhibition is 74% (active). For the same molecule, the call in [4], in experiment [5], in experiment [6], in [8] and in experiment [9] was inactive.

For `CNc1ccc2oc(C[C@H]3O[C@@]4(CC[C@H]3C)O[C@H]([C@H](C)C(=O)c3ccc[nH]3)[C@H](C)C[C@H]4C)nc2c1C(=O)O`, the result in [15] was inactive.

For the molecule `O=C(c1ccc(-c2ccccc2)cc1)C1CCCN(Cc2ccn[nH]2)C1` (centres undefined), the result in [15] was inactive.

`COc1ccc(C(=O)OC2CC[C@@]3(C)C4CCC5[C@]6(O)CC(O)[C@@]7(O)C(CN8CC(C)CCC8[C@@]7(C)O)[C@]6(O)C[C@@]53O[C@]24O)cc1OC` (some centres undefined): the outcome in experiment [15] and in experiment [20] was inactive.

For `CC1=CC2/C=C(\C)CCC(O)C(O)/C=C/C(=O)C23C(=O)NC(CC(C)C)C3C1C` (centres undefined), the result in experiment [15] and in experiment [20] was inactive.

Regarding `Nc1ncnc2c1ccn2[C@@H]1O[C@H](CO)[C@@H](O)[C@H]1O`, the result in experiment [15] was inactive.
